Source: ChEMBL document CHEMBL1157539, “Thousands of chemical starting points for antimalarial lead identification” (Nature, 2010)

Assays:
Format in all cases: functional
Plasmodium falciparum [1] = assay: GSK_TCMDC: Inhibition of Plasmodium falciparum 3D7 in whole red blood cells, using parasite LDH activity as an index of growth. Test compounds present at 2uM
Plasmodium falciparum [2] = assay: GSK_TCMDC: Inhibition of Plasmodium falciparum Dd2 in whole red blood cells, using parasite LDH activity as an index of growth. Test compounds present at 2uM
HepG2 = assay: GSK_TCMDC: Percent inhibition of human HepG2 cell line. Test compounds present at 10uM.

Row | Compound | Inhibition (Plasmodium falciparum [1]) | Inhibition (Plasmodium falciparum [2]) | Inhibition (HepG2)
1 | Fc1ccc2[nH]c(-c3ccccc3)nc2c1CN1CCC(N2CCCC2)CC1.O=CO | 100% | 30% | 2%
2 | Cc1[nH]cnc1CSCCNC(=N)NCCCCCCCCNC(=N)NCCSCc1nc[nH]c1C.Cl | 96% | 95% | 24%
3 | CS(=O)(=O)c1ccc(CNCc2ccc(-c3cccc(-c4nc5cc(C(F)(F)F)ccc5[nH]4)c3)cc2)cc1.O=C(O)C(F)(F)F | 100% | 100% | 54%
4 | CN1CCN(c2cc3c(cc2Cl)CCN3C(=O)Nc2ccc(NC(=O)c3ccc(C(F)(F)F)cc3)cc2)CC1.Cl | 100% | 99% | 98%
5 | CC(Cc1ccc(NC(=O)c2ccc(CC(C)NCc3ccc(Cl)c(Cl)c3)cc2)cc1)NCCc1cccc(Cl)c1 (stereo not given) | 92% | 33% | 26%
6 | O=c1cc(NCCCN(Cc2cc3c(Cl)cc(Cl)cc3[nH]2)Cc2cc3c(Cl)cc(Cl)cc3[nH]2)[nH]c2ccccc12 | 87% | 80% | 23%
7 | Cc1ccc(Nc2nccc(NCC(O)c3cccc(F)c3)n2)cc1 (stereo not given) | 95% | 26% | 24%
8 | COc1cc(Cc2cnc(N)nc2N)cc(OCCCc2cc(OCc3ccccc3)no2)c1OC | 86% | 4% | 30%
9 | Cl.N=c1c2c(n(Cc3ccccc3)c3c1CCC3)CCCC2 | 86% | 39% | 4%
10 | O=C(O)C(F)(F)F.Oc1ccc(CCNc2nc(NCCOc3cccc4ccccc34)nc(N3CCNCC3)n2)cc1 | 96% | 8% | 21%
